Reference: PubChem BioAssay AID2391 (Southern Research Specialized Biocontainment Screening …, 2010)
The campaign covered roughly 310,000 compounds. About 410 (0.13%) were called active. Not shown: some 2% with an inconclusive outcome. How the calls were made is not given here. Only a sample is shown. Measured potencies and affinities stand elsewhere.

Experiment: RSV antiviral activity via CPE protection, HEp-2 cells, primary 10 µM value included (AID 2391)
Conditions: RSV-induced CPE inhibition, at 10 µM, active compounds read high

CPE inhibition, inactive:
Cc1ccccc1-c1cc2nc(C)c(C)c(=O)n2[nH]1 2.53%, Cc1cccnc1NC1CCCCC1 0.99%, COc1ccc(NC(=O)COc2ccccc2C(=O)NCC(c2ccccc2)N(C)C)cc1Cl (stereo not drawn) 0.1%, CN(C)c1ccc(NC(=O)/C=C/c2ccccc2Cl)cc1 4.05%, O=C(/C=C/c1c(Cl)cccc1Cl)Nc1ccncc1 15.2%, CCCCNCc1cc(Br)c(OCC(=O)N2CCOCC2)c(OC)c1 0.24%, O=C(O)Cc1ccc(NC(=O)c2ccc3c(c2)C(=O)N(Cc2ccco2)C3=O)cc1 1.76%, O=C(Nc1ccc2c(c1)CCC2)C1CCCN(c2ncccn2)C1 (stereo not drawn) -1.9%, Cc1cccc(-c2nc(CSCC(=O)N3CCN(Cc4ccc5c(c4)OCO5)CC3)c(C)o2)c1 4.52%, O=C1CC(SC(=NCc2ccc3c(c2)OCO3)Nc2ccccc2)C(=O)N1c1ccccc1 (stereo not drawn) 3.83%, CCOc1ccc(NC(=NCc2ccc3c(c2)OCO3)SC2CC(=O)N(c3ccccc3)C2=O)cc1 (stereo not drawn) 1.98%, CCOc1ccc(NC(=NCc2ccc3c(c2)OCO3)SC2CC(=O)N(c3ccc(OCC)cc3)C2=O)cc1 (stereo not drawn) 2.56%, O=C(O)c1ccc(N2C(=O)CC(SC(=NCc3ccc4c(c3)OCO4)Nc3ccccc3)C2=O)cc1 (stereo not drawn) 5.3%, COc1ccc(CN2C(=O)c3cccnc3C2=O)cc1S(=O)(=O)N(C)c1cccc(C)c1 1.8%, O=C(Nc1ccc(Cn2cccn2)cc1)c1ccc(COc2cccc(Br)c2)cc1 -0.58%, Cc1ccc(C(=O)NCC2CCCN2S(=O)(=O)c2cccs2)cc1C (stereo not drawn) 1.81%, CCC(C)c1ccc2oc(-c3ccc(NC(=O)c4ncn[nH]4)cc3)nc2c1 (stereo not drawn) 9.89%, Cc1ccc(-c2nc3cc(NC(=O)C(C)C)ccc3o2)cc1 4.38%, CCC(C)NCC(=O)Nc1ccc(-c2nc3cc(NC(=O)CNC(C)CC)ccc3o2)cc1 (stereo not drawn) 1.28%, CCCC(=O)Nc1ccc(-c2nc3cc(C)ccc3o2)cc1 40.7%, Cc1ccc(-c2nc3cc(NC(=O)C(C)C)ccc3o2)cc1C 14.6%, CCCC(=O)Nc1cccc(-c2nc3cc(C)c(C)cc3o2)c1 1.54%, Clc1ccc(CSc2ccc(-c3cccnc3)nn2)cc1 20.4%, Cc1c(C(=O)OCC(=O)Nc2c(C)n(C)n(-c3ccccc3)c2=O)oc2ccccc12 0.38%, Cc1cc(OCC(O)CN2CCCC2)cc(C)c1Cl (stereo not drawn) -0.91%, CC(C)n1c(SCC(=O)N2CCCC2)nc2c1c(=O)n(C)c(=O)n2C -0.46%, CCCN(Cc1nnc(-c2ccccc2Cl)o1)C(=O)c1oc2ccccc2c1C 44%, O=C(c1ccccc1)c1cc([N+](=O)[O-])ccc1N1CCCC1 3.67%, S=c1nccc(-c2cccs2)[nH]1 5.75%, O=C1c2ccccc2NC2(CCCC2)N1N=C1CCCC1 2.08%, O=C1CC(NCc2ccccc2F)C(=O)N1c1ccccc1 (stereo not drawn) 0.44%, Cc1ccc(NC(=O)CCS(=O)(=O)c2cccc3nonc23)c(Cl)c1 0.71%, COC(=O)c1ccc(CSc2nc3ccccc3c(=O)n2CC(C)C)o1 4.85%, COC(=O)c1ccc(Cn2nnc3ccccc3c2=O)o1 4.91%, Cc1c(C)c2ccc(OCC(=O)Nc3nccs3)cc2oc1=O 20.3%, COc1ccc(OC)c(N(C(=O)c2ccco2)C(C(=O)NC2CCCC2)c2ccc(N3CCOCC3)cc2)c1 (stereo not drawn) 1.32%, CCOc1ccc(/C=C2\SC(=S)N(NS(=O)(=O)c3ccccc3)C2=O)cc1OC 2.94%, COc1cc(/C=C2\SC(=S)N(NS(=O)(=O)c3ccccc3)C2=O)ccc1O 4.97%, CN1CCN(C(=O)c2cc(Cl)cc(Cl)c2NC(=O)c2ccco2)CC1 0.57%, Cc1cc(NC(=O)c2cc3ccccc3o2)ccc1NC(=O)c1ccccc1 5.86%, O=C(Nc1ccc(NC(=O)c2cc3ccccc3o2)cc1)c1ccc2c(c1)OCCO2 6.03%, Cc1ccc(N(CC(=O)NCCc2ccc(F)cc2)S(=O)(=O)c2ccc(Cl)c([N+](=O)[O-])c2)c(C)c1 3.85%, Cc1cc(C)c2nc(N3CCC(C(=O)NCCCN4CCCCC4)CC3)sc2c1 21.9%, Cc1cccc(S(=O)(=O)Nc2ccc(-c3cn4ccccc4n3)cc2)c1 21%, COC(=O)Cn1c(=NC(=O)c2cccc(OC)c2)sc2cc(OC)ccc21 1.97%, NNC(=O)c1cc(-c2ccccc2)sc1N 1.27%, Nc1c(C(=O)N/N=C/c2ccc(Cl)cc2)cnn1-c1ccccc1 0.12%, OCCC1CN(Cc2cccn2-c2nccs2)CCN1Cc1ccccc1 (stereo not drawn) -1.03%, CC(C)CCN1CCN(Cc2cccn2-c2nccs2)CC1CCO (stereo not drawn) 1.17%, COc1ccc(Cn2nnnc2C(c2cccs2)N2CCOCC2)cc1 (stereo not drawn) 0.05%, CC(=O)Nc1ccc(NC(=O)c2c(C)nn(Cc3ccccc3)c2Cl)cc1 5.46%, Cc1nn(-c2ccccc2Cl)c(Cl)c1/C=N/Nc1cccc(C(=O)O)c1 3.47%, Cc1nn(-c2ccccc2Cl)c(Cl)c1/C=N/Nc1nc2ccccc2s1 4.62%, CCC(C(=O)Nc1c2c(nn1C(C)(C)C)CS(=O)(=O)C2)c1ccccc1 (stereo not drawn) 1.09%, Cn1ccnc1SCc1ccc(Cl)cc1Cl 1.17%, CN(C)/C=C/c1onc(-c2c(Cl)cccc2Cl)c1C#N 1.69%, N#Cc1c(-c2ccccc2Cl)noc1/C=C/Nc1ccc(C(=O)O)cc1 2.42%, O=C(c1ccccc1Sc1c(Cl)cccc1[N+](=O)[O-])N1CCOCC1 4.6%, COc1ccc(/C(C)=N/NC(=O)C2C3CCCCC32)c(OC)c1 (stereo not drawn) -0.16%, CCc1ccc(OCC(=O)Nc2ccc3c(c2)OCCO3)cc1 0.88%, Cc1ccc2c(c1)cc(CN(Cc1ccco1)C(=O)N1CCOCC1)c1nnnn12 -0.68%, Cc1ccc2c(c1)cc(CN(Cc1cccs1)C(=O)c1ccco1)c1nnnn12 4.88%, O=C(c1ccc(Cl)c(S(=O)(=O)N2CCCC2)c1)N1CCOCC1 4.9%, O=c1[nH]c(CNCc2cccnc2)nc2ccccc12 1.68%, CCC1C(=O)n2nc(-c3ccccc3)cc2N=C1C (stereo not drawn) 0.9%, Cc1cc(NC(=O)COC(=O)c2ccc(NS(=O)(=O)c3ccc(C)c(C)c3)cc2)no1 0.64%, Cc1cc(NC(=O)COC(=O)c2oc3c(Cl)cccc3c2C)no1 2.63%, Cc1cccc(NS(=O)(=O)c2cc(C(=O)OCC(=O)Nc3cc(C)on3)ccc2C)c1 -0.1%, Cc1cc(NC(=O)c2c(Cl)cccc2Cl)no1 -0.16%, Cc1cc(NC(=O)COc2ccc(N(C)S(=O)(=O)c3ccccc3)cc2)no1 0.18%, Cc1cc(NC(=O)COC(=O)c2cc(S(=O)(=O)N(C)c3ccccc3)ccc2Cl)no1 0.4%, O=C(CNC(=O)c1ccc(Br)o1)NNC(=O)c1cccc(Cl)c1 -2.18%, O=C1N=c2ccccc2=C1c1sc(NS(=O)(=O)c2ccccc2)nc1O 4.47%, CCOC(=O)N1CCC(N2CCCC(CO)(Cc3ccccc3C)C2)CC1 (stereo not drawn) 0.07%, CC(=O)c1cccc(NC(=O)c2csc3c2CCCCC3)c1 13.4%, N#Cc1ccccc1CSc1ncccc1C(=O)O -0.85%, CCOC(=O)C1=C(NC(=S)NC(=O)c2ccccc2)c2ccccc2CC1(C)C 7.06%, CCOC(=O)C1=C(NC(=S)NC(=O)c2ccccc2)c2ccccc2CC1(C)CC (stereo not drawn) 43.2%, CCOc1cc(/C=C2\SC(=NC)N(C)C2=O)c(Br)cc1OC(C)=O 1.71%, Cc1cccc(C)c1OCc1n[nH]c(=S)o1 0.21%, Cc1ccc2c(c1)COc1c3ccc(C(=O)N[C@@H](CO)C(C)C)cc3nn1-2 15%, Cc1ccc2c(c1)COc1c3ccc(C(=O)NC(C)C)cc3nn1-2 16.2%, CCN(CC)CCN(Cc1cc2cc3c(cc2[nH]c1=O)OCO3)C(=S)NCc1ccco1 -1.07%, CCOC(=O)CN1C(=O)N[C@@H](c2ccccc2)C(C(C)=O)=C1C 2.81%, CCOC(=O)CN1C(=O)N[C@@H](c2cccc(F)c2)C(C(=O)OC)=C1C 9.26%, OC(CNC1CCCC1)COc1ccc(Cl)cc1 (stereo not drawn) -0.21%, COc1ccc(OC)c(CN2CCC(CO)(CCOc3ccccc3)CC2)c1 -2.58%, O=C(Nc1nc2c(s1)CCCC2)c1cccc(S(=O)(=O)N2CCCc3ccccc32)c1 7.22%, O=C(Nc1nc2c(s1)CCCC2)c1ccc(S(=O)(=O)N2CCCc3ccccc32)cc1 1.63%, COc1ccc(OCC(=O)Nc2nc3c(s2)CCCC3)cc1 6.78%, O=C(COc1ccccc1)Nc1nc2c(s1)CCCC2 14%, O=C(CCCc1cccs1)Nc1nc2c(s1)CCCC2 1.81%, O=C(Nc1nc2c(s1)CCCC2)c1cccs1 14.3%
